Mot1-301 SUMO – SUMOylation pathway inhibition by Mot1-301 growth rescue; S. cerevisiae Mot1-301 growth rescue, ATP luminescence, 38.5C; percent above DMSO median, 100 means doubled; hit rate 1% among 320,000; growth rescue, % at 18.8 µM;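 active = every valid replicate shows activation above 250% relative to neutral control wells; inactive = the rest, any valid replicate at or below 250%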;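 note: OY570 slx delta 5 strain wells were the positive control but not used for scaling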
M18AAP inhibitor – blocks P. falciparum M18 aspartyl aminopeptidase; recombinant PfM18AAP, H-Glu-NHMec fluorogenic cleavage; inhibition, % at 7.35 µM; hit rate 1.2% among 290,000; AID 1822;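 active = inhibition above the campaign mean inhibition over all tested compounds plus 3 SD, cut at about 28% in these data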;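 note: 0% = plate median of test compound wells and 100% = 2 mM ZnCl2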
ALR H2O2 inh – blocks human ALR sulfhydryl oxidase activity. purified ALR, DTT oxidation, H2O2 HRP-luminol luminescence. inhibition, % (test concentration not listed). hit rate 3.8% among 290,000. AID 485317;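 active = mean replicate inhibition above about 79%, with every replicate also reaching it, limit read from the data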
Target sequence (P55789 whole entry, looked up): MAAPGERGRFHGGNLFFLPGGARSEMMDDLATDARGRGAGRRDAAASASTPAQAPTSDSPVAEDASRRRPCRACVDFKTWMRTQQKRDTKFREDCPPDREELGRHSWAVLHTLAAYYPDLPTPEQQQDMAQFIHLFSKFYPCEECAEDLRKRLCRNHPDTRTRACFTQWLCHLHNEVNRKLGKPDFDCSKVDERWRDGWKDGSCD
HIF activator – HIF pathway transcriptional activation | AID 1910 | U2OS HRE-luciferase reporter, luminescence; normalized: DMSO 0%, desferrioxamine 100% | activation, % at 7.5 µM (by protocol) | hit rate 0.32% among 300,000;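 active = mean activation of at least 10% of the iron chelator positive control signal, with at least half of replicates also reaching 10%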
Numbers without * were called inactive; . = no result shown. Hits are enriched below; roughly 5.3% of the tested compounds scored in any of these assays.

SMILES | Mot1-301 SUMO | M18AAP inhibitor | ALR H2O2 inh | HIF activator
COc1cc([N+](=O)[O-])cc(CN2CCCCC2)c1O | -22 | -3 | 98* | -1
CC(C)COc1ccc(N)cc1OCC(C)C | -45 | 8 | 99* | 0
CCOc1ccc2nc(NC(=O)CSC3=NCCS3)sc2c1 | . | 1 | 99* | 1
O=C(O)CCCC(=O)Nc1nc(-c2ccc(F)cc2)cs1 | -8 | 9 | -1 | 0
Cc1cccc(-n2cc(-c3ccc([N+](=O)[O-])cc3)[nH]c2=S)c1 | 1 | 7 | . | 3
CC(=O)OCC1(C)CN(c2ccccc2)NC1=O (centres undefined) | 70 | 10 | 99* | 0
Cc1c(C(=O)NN2CCCCC2)nn(-c2ccc(Cl)cc2Cl)c1-c1ccc(I)cc1 | -8 | -5 | -3 | 0
C=CCNC(=O)CSc1nc2sc3c(c2c(=O)n1CCCOC)CCC3 | -11 | 8 | 81* | -2
Cc1cc(O)c(C(C)C)cc1NC(=O)c1cccc(Cl)c1 | -1 | 2 | 60 | 0
COc1cc(/C=N/NC(=O)/C(=C\c2ccc([N+](=O)[O-])cc2)NC(=O)c2ccccc2)cc(OC)c1O | 99 | 29* | 9 | -1
CC1CC(C)CN(C(=O)CSCC(=O)Nc2nc(-c3cccs3)cs2)C1 (centres undefined) | 14 | -2 | 99* | 1
O=C1C(=O)N(c2nccs2)C(c2ccccc2F)/C1=C(\O)c1ccc2c(c1)OCCO2 (centres undefined) | -5 | 3 | 98* | 2
O=C(Nc1nnc(-c2ccco2)o1)c1cccc(Cl)c1 | 32 | -2 | 96* | 0
CC(C)CCNC(=O)CCc1nnc2n(CCCOC(C)C)c(=O)c3ccccc3n12 | 60 | 0 | 3 | 1
COCCNC(=O)c1cc2c(-c3ccc(Cl)cc3)nn(C)c2s1 | -7 | -6 | 92* | .
N#Cc1cc2c(cc1NC(=O)CCn1cnnn1)OCO2 | -17 | 4 | -11 | 0
CC1CN(c2ccccc2)NC1=O (centres undefined) | -5 | -9 | 99* | 0
CCc1nnc(SCc2ccc(C(=O)OC)o2)n1N | 8 | 4 | 97* | 0
CS(=O)(=O)N(CC(=O)NCc1ccccc1)Cc1ccc(Cl)cc1 | . | -4 | . | 0
Cn1c(SCC(=O)c2cc(Cl)c(Cl)s2)nnc1-c1ccco1 | 5 | 5 | 98* | 1
Cc1csc(NC(=O)CSCC(=O)Nc2ccccc2)n1 | 28 | 4 | 92* | 0
Cc1ccc(NNC(=O)c2ccno2)cc1Cl | 152 | 17 | 99* | -1
Cc1cc(C(=O)O)ccc1N=Cc1c(O)ccc2ccccc12 | 1 | 1 | -18 | 1
C=CCn1c(C)cc(C(=O)CSc2n[nH]c(N)n2)c1C | 0 | 2 | 98* | 2
Cc1ccc(-c2cc(-c3n[nH]c(=S)n3C)c3ccccc3n2)cc1 | 96 | 11 | 97* | 1
SMILES | Mot1-301 SUMO | M18AAP inhibitor | ALR H2O2 inh | HIF activator
CCNC(=S)Nc1ccc(S(=O)(=O)Nc2cc(C)nc(C)n2)cc1 | 4 | 0 | 1 | -1
COc1ccc(C(=O)NCCc2ccc(C(F)(F)F)cc2)cc1S(=O)(=O)N1CCOCC1 | -30 | . | -2 | .
C/C(N)=C(/C#N)C(=O)CSc1nc2ccccc2n1CC(C)C | 14 | -2 | -13 | 0
Cc1c(C(=O)N(C)C)c2ccc(Cl)cc2n1O | 2 | 10 | 99* | 0
CC(C)(C)CC(=O)NCCc1csc(-c2ccccc2)n1 | 20 | -6 | -2 | 2
CCC(CC)c1nnc(NC(=O)c2c(-c3ccccc3)noc2C)s1 | -6 | 7 | 78* | .
COc1ccc(N/N=C(/N=Nc2nc(C)cc(=O)[nH]2)c2ccccc2)cc1 | -21 | -17 | -24 | 143*
O=C(NCCSc1ccc(Br)cc1)c1ccc2nc[nH]c2c1 | -4 | -8 | -19 | 1
Cc1cc(C)c(O)c(-c2n[nH]c3c2C(c2cccc(O)c2)N(Cc2ccco2)C3=O)c1 (centres undefined) | 25 | 17 | . | 0
O=[N+]([O-])c1ccc2nc(C3CCCCC3)[nH]c2c1 | 4 | 8 | 97* | 0
COc1cc(/C=C2\CCOC2=O)cc(OC)c1OC | 17 | 5 | 1 | -14
COCCN(CCOC)C(=O)CSc1ccc(S(=O)(=O)N2CCN(C)CC2)cn1 | 1 | . | . | .
CSc1ccc(C(=O)N2CCC(n3nccc3NC(=O)C3CC3)CC2)cc1 | -4 | 1 | -22 | 1
O=C(Nc1ncccc1Cl)c1cc2ccccc2o1 | 1 | 7 | -5 | 3
Oc1ccc(/C=N/N=C(c2ccccc2)c2ccccc2)c(O)c1O | 5 | 24 | 98* | .
CCN1C(=S)SC(=O)C1=C1C=C(C)N(Cc2ccco2)C(C)=C1 | -7 | 0 | 99* | 4
Cc1ccc(N2CCN(C(=O)N3CCCC3)CC2)cc1Cl | -15 | -1 | 98* | 0
CN(CC(=O)N1CCN(c2ccccc2F)CC1)S(=O)(=O)c1cnc[nH]1 | -22 | -5 | 0 | 0
Cc1nc2ccc(Br)cn2c(=O)c1Cl | -20 | -5 | -4 | 0
Cc1csc(NC(=O)CSc2nc(C)nc3c2c(=O)n(C)c(=O)n3C)n1 | -8 | . | 98* | 0
CCOC(=O)CC1CCCCN1C(=O)CCCn1nnnc1CN1CCOCC1 (centres undefined) | -11 | -6 | 0 | 0
Cn1c(=O)[nH]c(=O)c2c1nc(N1CCCCCC1)n2CCCSc1nnnn1-c1ccccc1 | -4 | 5 | 1 | 0
CCOCCCNC(=S)Nc1cc(C)cc(C)c1 | -2 | -1 | 2 | 143*
Cc1cc(O)c(/C=N/Nc2ccc(Cl)cc2)c(=O)o1 | 127 | -2 | 98* | 0
O=C(CNC(=O)C(c1ccccc1)c1ccccc1)N/N=C/c1ccc(O)cc1O | 6 | 17 | . | 11*
SMILES | Mot1-301 SUMO | M18AAP inhibitor | ALR H2O2 inh | HIF activator
COc1cc(C(=O)OCCN2CCOCC2)ccc1O | 6 | 4 | 96* | 0
NS(=O)(=O)c1ccc(N/N=C/c2ccc(O)cc2O)c([N+](=O)[O-])c1 | -2 | 14 | 21 | 0
N#CC1=C(N)Oc2cc(N)ccc2C1C1CC=CCC1 (centres undefined) | -9 | -3 | 93* | 3
NS(=O)(=O)c1ccc(NC(=S)Nc2ccc(C(=O)N3CCCCC3)cc2)cc1 | -6 | 3 | 14 | 0
CCCc1cc(=O)[nH]c(SCc2csc(-c3ccccc3)n2)n1 | 133 | -2 | 99* | 0
Cc1cccc(N2CCN(C(=O)c3ccc(NC(=O)C4CCCO4)cc3)CC2C)c1 (centres undefined) | 2 | -1 | 99* | 0
Cc1cc(C)cc(NC(=S)NCCN(C2CCCCC2)C2CCCC2)c1 | 430* | -9 | -8 | 0
C=CCc1cccc(CNc2c(C)cc(C)cc2C)c1O | 387* | -2 | -3 | 0
COc1ccc(-c2ccc(CCC(=O)O)n2NC(N)=O)cc1 | -11 | 18 | 31 | 0
CCOC(=O)Cc1nn(C)c(=O)c2ccccc12 | -9 | 11 | -3 | 0
COc1cc(-c2ccc3oc(-c4ccsc4)cc3c2)cc(OC)c1OC | -2 | . | -3 | 0
N#CC1=C(N)C(C#N)(C#N)[C@H](c2ccncc2)[C@H]2CC3(CC=C12)OCCO3 | 2 | 17 | -42 | 0
O=C(NCc1ccc2c(c1)OCO2)c1nc(S(=O)(=O)Cc2ccccc2)ncc1Cl | . | -22 | 99* | 1
